# From PubChem
# Shown are actives, neighbours in structure and some others; about 7.5% of the full set was active somewhere.
# NPC1 prom act = activators of NPC1 promoter | Huh7 NPC1 promoter luciferase reporter, 24 h | Potency, µM (series often up to 9.22 µM), inactives show at the highest dose activation, actives largely listed as activators | 2.4% of 320,000 active | AID 485313; note: % of control where 0% means no effect; nearly all actives have a fitted effect of over 60% in size
#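 Readout is luciferase luminescence, reflecting NPC1 promoter activation in stably transfected Huh7 cells after 24 h compound exposure at 37 °C in reduced-serum medium with 10% FBS.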
# SMN2 splice up = enhancers of SMN2 splice variant expression; Potency, µM (top dose mostly 46.1 µM), for inactives: at the top dose activity change, positive = activation, actives largely listed as activators; HEK293 SMN2-luciferase splicing reporter, luminescence, 30-36 h; 2.8% of 210,000 active; note: % of control where 0% means no effect; nearly all actives have a fitted effect of over 55% in size
#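 HEK293 cells carry an SMN2 […]–luciferase reporter in which exon 7 inclusion puts luciferase in frame. Cells were plated 10-12 h before compound addition, then incubated 30-36 h at 37C. ONE-Glo luminescence was read; sodium butyrate at 4.5 mM final served as control.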
# ELG1 genotoxic = inducers of genotoxicity in HEK293T ELG1-luciferase cells; HEK293T ELG1-luciferase reporter, luminescence, 16 h; Potency, µM (top dose mostly 46 µM), without a hit: at the highest dose activity change, positive = activation, usual class: activators; 1.3% of 330,000 active; AID 504466; note: % of control where 0% means no effect; nearly all actives have a fitted effect of over 60% in size
#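 Quantitative HTS format in 1536-well plates. HEK293T ELG1-luciferase reporter cells receive test compound and are incubated 16 hr at 37 °C, 5% CO2; ONE-Glo added, 30 min room temperature, then luminescence read.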
# FLuc modulator = inhibits or activates purified firefly luciferase, miR-21 counter-screen; purified FLuc, Km substrates, luminescence inhibition; 6.9% of 360,000 active; P08659; AID 588342; Potency, µM (top dose mostly 57.5 µM), for the others: at the top dose activity change, negative = inhibition, most hits filed as inhibitors;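 note: plate controls were vehicle for no effect and reference inhibitor for full effect; nearly all actives have a fitted effect of over 55% in size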
# Target sequence (P08659 whole entry, looked up): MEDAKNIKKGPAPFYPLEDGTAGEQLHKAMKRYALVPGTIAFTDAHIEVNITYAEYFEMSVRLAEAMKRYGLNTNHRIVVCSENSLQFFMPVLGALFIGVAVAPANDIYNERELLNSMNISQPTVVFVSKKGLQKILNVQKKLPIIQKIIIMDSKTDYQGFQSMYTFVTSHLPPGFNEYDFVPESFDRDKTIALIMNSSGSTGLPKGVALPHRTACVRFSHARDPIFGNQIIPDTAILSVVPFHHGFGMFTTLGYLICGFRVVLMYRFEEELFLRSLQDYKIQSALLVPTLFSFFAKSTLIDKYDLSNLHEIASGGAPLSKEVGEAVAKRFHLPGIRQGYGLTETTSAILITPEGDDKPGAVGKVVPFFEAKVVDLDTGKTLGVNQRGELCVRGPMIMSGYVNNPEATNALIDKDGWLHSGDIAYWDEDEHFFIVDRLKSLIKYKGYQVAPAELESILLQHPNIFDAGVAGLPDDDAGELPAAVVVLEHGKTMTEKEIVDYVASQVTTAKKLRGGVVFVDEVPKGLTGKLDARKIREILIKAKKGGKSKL
#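 Biochemical qHTS of compounds, final roughly 60 µM downward over six points, against 10 nM purified firefly luciferase using Km concentrations of substrates (10 uM D-luciferin, 10 uM ATP) in Tris acetate pH 7.5 buffer; luminescence output.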
# Rab9 prom act = activates the Rab9 promoter; Huh7 Rab9 promoter-luciferase reporter, luminescence, 24 h; Potency, µM (top dose mostly 9.22 µM), inactives show at the top dose activation, negative = inhibition, actives largely listed as activators; 2.8% of 320,000 active; AID 485297; note: % of control where 0% means no effect; nearly all actives have a fitted effect of over 60% in size
#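 Stable Rab9-luc Huh7, 1500 cells/well, 2 h settle; cmpd in DMSO, 24 h, 37 °C/5% CO2; luciferase reagent 10 min RT; luminescence.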
# * hit, by the source's call; ? = inconclusive; nt = not tested or not shown. Calls come from the whole dose curve; as a rule, active = well fitted curve in the direction sought with a large enough effect; inconclusive = small, poorly fitted or top-dose-only effect, or another doubt; inactive = no such curve, though single readings can be large; an effect the other way counts as inactive or inconclusive. Potency is the fitted concentration of half-maximal effect.
SMILES,NPC1 prom act,SMN2 splice up,ELG1 genotoxic,FLuc modulator,Rab9 prom act
CC(C)Cn1c(-c2cccs2)nc2nc3ccccc3nc21,-1%,-1%,-8%,?,2%
Cc1[nH]n(C(N)=S)c(=O)c1N=Nc1ccc(S(=O)(=O)N2CCCC2)cc1,-2%,10%,1%,19µM*,13%
Cc1ccccc1C(=O)N1CCC(C(=O)Nc2cccc(F)c2)CC1,-12%,5%,-4%,4%,-11%
NC(=O)c1ccc(-n2nnnc2Oc2ccc(Br)cc2)cc1,0%,-7%,1%,-2%,-1%
Clc1ccccc1-c1nnc(-c2ccccc2CNc2ccccc2)o1,nt,7%,nt,?,nt
O=C(NNc1cc(Br)c(O)c(Br)c1)c1ccccc1,4%,-22%,-4%,21µM*,-4%
COc1ccc(C2C(=O)N(C3CCCCCC3)CC(=O)N2CCc2ccc(OC)c(OC)c2)cc1 (centres undefined),nt,nt,nt,-1%,nt
CCN(CC)c1ccc(/C=C2\C(=O)c3ccc(C(=O)O)cc3C2=O)cc1,1%,-9%,?,0.38µM*,-5%
CCN(C(=O)COC(=O)c1cccc(S(=O)(=O)N(CC)CC)c1)C1CCS(=O)(=O)C1 (centres undefined),-2%,nt,3%,0%,-2%
CC(C)Cc1csc(NC(=O)C(C)C)c1C(=O)O,-1%,nt,-6%,4%,0%
Cc1ccc(O)c(C=Nc2ccc3[nH]ncc3c2)c1,5%,23%,-3%,19µM*,-6%
CCOC(=O)c1ccc2c(c1)nc(-c1ccccn1)n2CC,?,nt,?,1.5µM*,3.5µM*
Cc1ccc(NC(=O)NC2CCCCCCC2)cc1C,4µM*,nt,?,7.6µM*,3.5µM*
COc1cccc(/C=N/NC(=O)CNC(=O)/C=C\c2ccccc2)c1O,-6%,nt,18%,11µM*,-12%
O=C(COC(=O)Cc1ccc2c(c1)OCCO2)Nc1ccc(S(=O)(=O)N2CCCC2)cc1,3%,25%,1%,2%,-1%
CC(C)(C)c1ccc(-c2noc(CCC(=O)NCc3ccco3)n2)cc1,-20%,-49%,-8%,2.7µM*,-15%
COc1ccc([N+](=O)[O-])cc1NCc1ccccc1,-4%,32µM*,?,1%,-3%
COCCn1c(SCC(=O)NC2CCCC2)nc2ccccc2c1=O,-3%,nt,2%,0%,-2%
COc1ccc(C(=O)Nc2ccccc2)cc1[N+](=O)[O-],nt,-7%,nt,nt,nt
CC(C)Oc1ccc(C(=O)NCCc2csc(-c3cccc(F)c3)n2)cc1,nt,nt,nt,24µM*,nt
CC(C)(C)c1ccc(C(=O)Nc2ccc(NC(=O)c3ccco3)cc2)cc1,-3%,-1%,2%,1%,0%
CC(C)(C)c1ccc(/C=N/NC(=O)c2ccccn2)cc1,0.32µM*,nt,?,0.38µM*,0.89µM*
COc1ccc(C2=CSC3=NNC4(CCCCC4)NN23)cc1,-11%,5%,9%,?,?
COc1ccccc1CNc1ccc(-c2nc(C(C)C)no2)cc1[N+](=O)[O-],nt,nt,nt,12µM*,nt
COCCn1c(SCC(=O)NC(=O)NC(C)(C)C)nc2ccccc21,9%,-23%,-3%,-5%,-7%
SMILES,NPC1 prom act,SMN2 splice up,ELG1 genotoxic,FLuc modulator,Rab9 prom act
O=C(N/N=C/c1ccccc1C(=O)O)c1cccc(S(=O)(=O)N2CCOCC2)c1,1%,nt,1%,12µM*,1%
COc1ccc(C2=NN(C(=O)c3ccco3)C(c3ccco3)C2)cc1OC (centres undefined),-1%,nt,-5%,15µM*,3%
O=C(O)CCn1c(=O)sc2ccccc21,0%,0%,-3%,-7%,2%
CC(C)Cc1csc(NC(=O)c2ccc(Br)cc2)c1C(=O)O,2%,nt,-8%,27µM*,13%
CC(C)C(NC(=O)C1CC(=O)N(Cc2ccccc2)C1)c1nc2ccccc2[nH]1 (centres undefined),nt,nt,-3%,nt,nt
COCCCn1c(=S)[nH]c2sc3c(c2c1=O)CCCS3,19%,-28%,-7%,11µM*,11%
Cc1ccc(S(=O)(=O)CCc2nnc(NC(=O)CCl)s2)cc1C,-12%,nt,-8%,-1%,-30%
Cc1ccc(-c2nc(Nc3ccc(N4CCOCC4)cc3)c3ccccc3n2)cc1,0%,nt,-7%,24µM*,-3%
O=C(Nc1cccn(Cc2ccc(F)cc2)c1=O)NC1CCCCC1,0%,-8%,1%,?,-1%
O=C(CCC(=O)Nc1ccccc1Cl)N/N=C/c1c[nH]c2ccccc12,-4%,-45%,2%,-5%,-5%
COc1ccc(NC(=O)C2Cc3ccccc3CN2C(=O)c2ccco2)cc1 (centres undefined),6%,nt,?,-19%,23%
CCCc1cc(=O)n2[nH]c(C)nc2n1,0%,11%,2%,0%,4%
Cc1cc(C(=O)COC(=O)c2ccc(O)cc2)c(C)n1Cc1ccco1,3.5µM*,22µM*,?,3.4µM*,2.5µM*
Cc1cccc(/C=C2\CS/C(=C\c3cccc(C)c3)C2=O)c1,-3%,-6%,8%,8.5µM*,3%
Clc1ccc(/C=N/Nc2ncnc3ccccc23)cc1Cl,?,?,?,8.5µM*,4µM*
Clc1ccc2c(c1)C1OCCC1C(c1ccco1)N2 (centres undefined),?,13µM*,?,?,4.5µM*
Cc1ccc2nc(NC(=O)/C=C/c3ccc4c(c3)OCO4)sc2c1,4%,-59%,?,3%,0%
N#Cc1ccc(COc2ccc(CCO)cc2-n2nc3ccccc3n2)cc1,3%,-6%,-8%,-4%,4%
CC(=O)Nc1ccc(-c2csc(NC(=O)C3CC(=O)N(c4ccc5c(c4)OCCO5)C3)n2)cc1 (centres undefined),-1%,nt,-6%,-17%,2%
O=C(Nc1nccs1)c1ccccc1Br,6%,nt,7%,?,27%
O=c1[nH]c(COc2ccccc2)nc2ccccc12,30%,nt,?,?,?
O=[N+]([O-])c1ccc(Sc2nccn2Cc2ccccc2)c([N+](=O)[O-])c1,11%,10%,-27%,0%,16%
CCOC(=O)Cn1nc(NC(=O)c2ccc(C(=O)OC)cc2)cc1C,?,nt,18%,11µM*,17%
COc1ccc(NC(=O)CCOc2ccccc2)cc1,3.2µM*,?,?,17µM*,4.5µM*
O=C(O)c1ccc(-c2nc(-c3ccc(Cl)cc3Cl)cs2)cc1,1.6µM*,11µM*,?,8.5µM*,1.4µM*
COc1ccc2oc(C(=O)NC3CCCCC3)c(C)c2c1,3.2µM*,nt,3.7µM*,5.4µM*,3.2µM*
